Test results from PubChem BioAssay (NCI).
About 79,000 compounds went through this panel and 15% of them were active in at least one assay; those are over-represented in the sample as a whole. Values without a mark were called inactive. Calls of active or inactive are those of the source. Rule as the data show it: active = growth inhibition above about 70%; inactive = the rest. Where a SMILES comes first, the peptide text is derived from it. [ ]: non-standard residue; d: D form. Nva = CCC[CH](N)C(=O)O

Assay: NCI Yeast Anticancer Drug Screen. Data for the cln2 rad14 strain (AID 165);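 also: 0% = growth equal to vehicle treated cultures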
Conditions: S. cerevisiae cln2 rad14 strain, at 50.0 µM (retest, dose inferred, filed as 5.0), active compounds read high
Summary of the method: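 Yeast strain cln2 rad14, bearing defects in cell cycle control and DNA repair, serves as the test system; values reflect growth inhibition compared with vehicle.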

| Structure (SMILES) | growth inhibition |
| --- | --- |
| O=[N+]([O-])c1ccc(-c2ccc(-c3csc(Nc4ccccc4)n3)o2)cc1 | 97% (active) |
| C1=C(C2=C[P+](c3ccccc3)(c3ccccc3)C=C(c3ccccc3)O2)OC(c2ccccc2)=C[P+]1(c1ccccc1)c1ccccc1 | 2% |
| Cc1ccc(C2C(O)=C(c3ccccc3)Sc3ccc(C)cc32)cc1 (stereo not given) | 51% |
| CCc1n[nH]c(CC)c1CCCCCCOc1ccc(OC)cc1Cl | 76% (active) |
| C=C1CC[C@H]2C(C)=CC[C@@H]3[C@H](OC(=O)[C@H]3CN3CCN(c4ccc(C)c([N+](=O)[O-])c4)CC3)[C@@H]12 | 60% |
| C(CCCCCN1CCCCC1)CCCCN1CCCCC1 | 6% |
| CN(Cc1cnc2nc(N)nc(N)c2n1)c1ccc(C(=O)NC(CCC(=O)O)C(=O)O)cc1C(F)(F)F (stereo not given) | 5% |
| CC(C(=O)O)C(N)C(=O)O (stereo not given) | -6% |
| CCCCCCCCCCN(CCCCCCCCCC)C1CC(OC2CC(O)(C(O)CO)Cc3c(O)c4c(c(O)c32)C(=O)c2c(OC)cccc2C4=O)OC(C)C1O (stereo not given) | 88% (active) |
| COc1ccc(OCC(O)CN2CCN(c3cccc(Cl)c3)CC2)cc1 (stereo not given) | -7% |
| O=C(O)c1ccccc1C(=O)c1ccc2c(c1)Cc1ccccc1-2 | 31% |
| Cc1cc(C2c3ccccc3-c3ccccc32)cc(C)c1O | -9% |
| CC(C)(C)c1cc(Cl)c(O)c(Cc2cc(C(C)(C)C)cc(Cl)c2O)c1 | 79% (active) |
| COc1cccc(/C=C/C(C)=O)c1OC | 4% |
| Cc1nc2c(cnn2C)cc1CCc1ccccc1 | 50% |
| O=C1C(C(O)(C(F)(F)Cl)C(F)(F)Cl)CCCC1C(O)(C(F)(F)Cl)C(F)(F)Cl (stereo not given) | 100% (active) |
| C=CCNCCC1CCCCCC1 | 96% (active) |
| CCCC(N)C(=O)NC(C(=O)O)C(C)C (stereo not given) (H-[Nva]-Val-OH; configuration not given here) | -5% |
| Cc1cc(N)c2cc(NC(=O)Nc3ccc4nc(C)cc(N)c4c3)ccc2n1 | 100% (active) |
| COc1ccc(N=Cc2ccccc2O)cc1 | -24% |

| Structure (SMILES) | growth inhibition |
| --- | --- |
| Cc1cc(Br)c2ccccc2c1N | 42% |
| c1ccc(-c2cc(Nc3ccc4c(c3)OCO4)c3cc(C4CCCCC4)ccc3n2)cc1 | 93% (active) |
| CCCCCCCCc1cc[n+](C2=C([O-])c3ccccc3C(=O)C2=O)cc1 | 95% (active) |
| CCCCCCCCCCCc1nnc(N)o1 | 92% (active) |
| O=C1OC(OCC#CCOC2OC(=O)C(Cl)=C2Cl)C(Cl)=C1Cl (stereo not given) | 99% (active) |
| O=S(=O)(O)CC[S][Sn]([S]CCS(=O)(=O)O)([c]1ccccc1)[c]1ccccc1 (tested in a mixture with another compound) | 94% (active) |
| CC(C)NC(=O)OCCS(=O)c1c(Cl)c(Cl)nn1C (stereo not given) | 20% |
| CN1N=C2c3ccccc3CC[C@H]2C1c1cccc(O)c1 (stereo not given in full) | 83% (active) |
| O=C1CSC(=S)N1/N=C/c1ccc(Cl)c([N+](=O)[O-])c1 | 40% |
| O=C(O)CCCCCCCCC(=O)CCl | 98% (active) |
| O=C(NC1CCN(Cc2ccccc2)CC1)c1ccccc1I | 82% (active) |
| Cc1ccc(Nc2nc3c(s2)C(=O)c2ccccc2C3=O)cc1 | 96% (active) |
| O=C(/C=C/c1ccccc1)c1cc2c(cc1O)OCO2 | 31% |
| O=[N+]([O-])c1ccc(Sc2ccc([N+](=O)[O-])o2)o1 | 99% (active) |
| CCCCCCCCN(CCCCCCCC)CC(O)c1cc(OCC)nc2ccccc12 (stereo not given) | 96% (active) |
| CC(O)CCc1nc2ccccc2[nH]1 (stereo not given) | 27% |
| CCCCCCCCCCCCCCCCSC(=NC)NC | 99% (active) |
| O=C(O)CCC(O)=C1S(=O)(=O)OCCOS1(=O)=O | -30% |
| CCCCCCCCCCCCCCCCN | 97% (active) |
| COC1=C(Br)C(=O)N/C1=C(\OC)c1ccccc1 | 0% |
